ALOX12 inh – inhibitors of human 12S-lipoxygenase ALOX12; P18054; purified 12hLO, xylenol orange hydroperoxide absorbance; Potency, µM (doses to about 108 µM), actives largely listed as inhibitors; 580,000 tested, 1.1% active; AID 1671190
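Purified human 12hLO at 150 nM in 25 mM Hepes, 0.01% Triton X-100, pH 7.0, preincubated 15 min at room temperature with compound. Reaction started with 40 uM arachidonic acid, 30 min at room temperature. Hydroperoxide measured by Fe-xylenol orange, 573/405 nm absorbance ratio.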
POLI inh – blocks human DNA polymerase iota activity | Q9UNA4 | Potency, µM (highest dose often 115 µM), usual class: inhibitors | Pol iota fluorescent replication assay, 10 min | 390,000 tested, 1% active
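Pol iota at 10 nM preincubated 15 min with compounds at room temperature; reaction started with fluorescent substrate, 50 nM final. Fluorescence read kinetically at 0 and 10 min; buffer-only wells as negative control.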
POLK inh – DNA polymerase kappa (human) inhibition; purified Pol kappa, fluorescent DNA synthesis assay, 10 min; Potency, µM (titrated, usually from 107 µM), actives largely listed as inhibitors; 400,000 tested, 0.53% active
Target sequence (Q9UBT6 whole entry, looked up): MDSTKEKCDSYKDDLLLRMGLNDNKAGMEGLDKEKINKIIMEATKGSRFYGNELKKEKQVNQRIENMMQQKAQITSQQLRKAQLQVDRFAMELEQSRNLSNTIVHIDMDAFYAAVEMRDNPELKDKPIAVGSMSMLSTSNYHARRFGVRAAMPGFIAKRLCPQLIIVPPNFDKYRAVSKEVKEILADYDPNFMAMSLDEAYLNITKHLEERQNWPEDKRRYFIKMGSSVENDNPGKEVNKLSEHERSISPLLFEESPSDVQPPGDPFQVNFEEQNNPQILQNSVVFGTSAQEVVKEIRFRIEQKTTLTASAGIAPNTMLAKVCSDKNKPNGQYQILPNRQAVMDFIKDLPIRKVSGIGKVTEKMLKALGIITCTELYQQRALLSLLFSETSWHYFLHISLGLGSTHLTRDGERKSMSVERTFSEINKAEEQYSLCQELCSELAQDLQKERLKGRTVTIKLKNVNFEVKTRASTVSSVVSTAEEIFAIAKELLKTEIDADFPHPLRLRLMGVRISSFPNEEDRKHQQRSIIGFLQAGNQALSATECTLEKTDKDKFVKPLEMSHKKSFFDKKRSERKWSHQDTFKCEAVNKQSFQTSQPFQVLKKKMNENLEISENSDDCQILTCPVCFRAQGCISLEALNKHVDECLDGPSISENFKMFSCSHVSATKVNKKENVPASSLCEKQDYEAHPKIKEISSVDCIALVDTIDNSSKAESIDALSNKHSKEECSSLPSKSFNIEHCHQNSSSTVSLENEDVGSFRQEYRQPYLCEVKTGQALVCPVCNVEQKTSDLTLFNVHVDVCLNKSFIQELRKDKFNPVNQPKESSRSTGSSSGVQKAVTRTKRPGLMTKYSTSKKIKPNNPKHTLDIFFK
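Readout: fluorescence, taken kinetically at 0 and 10 min. Conditions: 10 nM Pol kappa, 15 min RT compound preincubation, 50 nM substrate final. Controls: enzyme-free buffer wells.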
Pol eta inh – inhibitors of human DNA polymerase eta; 390,000 tested, 1.2% active; AID 588591; Q9Y253; recombinant Pol eta, fluorescent DNA replication assay; Potency, µM (highest dose often 114 µM), usual class: inhibitors
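Fluorescent replication assay: 50 nM final substrate added after a 15 min room-temperature compound preincubation with 10 nM enzyme. Signal taken at 0 min and again at 10 min.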
POLB inh – blocks human DNA polymerase beta activity; AID 485314; Potency, µM (series often up to 114 µM), most hits filed as inhibitors; 340,000 tested, 1.3% active; P06746; Pol beta primer extension/strand displacement, fluorescence kinetic
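Homogeneous kinetic assay of primer extension and strand displacement by 10 nM Pol beta, preincubated 15 min at room temperature with compound before 50 nM substrate (final) was added. Read at 0 and 10 min; four-parameter Hill fit.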
PI5P4Ka inh – inhibitors of human PI5P4K alpha; PI5P4Kalpha enzyme, ADP-Glo luminescence, 60 min; active compounds read low; max response, %; 330,000 tested, 1.2% active; active means max response of -50% or lower; inconclusive means between -30% and -50%; inactive means -30% or higher; further: value at the top dose of about 77 µM
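Luminescence from ADP-Glo served as readout of PI5P4Kalpha activity in a qHTS format. Reaction: enzyme, substrate, compound, ATP at 5 microM final, 60 min at RT.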
A number is an active result; i = inactive; ? = inconclusive; nt = no result shown. Only some compounds are listed: those with a hit (about 2.9% of all), similar ones and a draw of the others. Unless noted, the call rests on the fitted dose curve; in most records, active means well fitted inhibition curve with a large enough effect; inconclusive means small, poorly fitted or top-dose-only effect, or another doubt; inactive means no such curve, though single readings can be large or run the other way.

SMILES	ALOX12 inh	POLI inh	POLK inh	Pol eta inh	POLB inh	PI5P4Ka inh
O=C1/C(=C/c2cccc(F)c2)CSc2ccc(F)cc21	i	nt	nt	nt	nt	nt
O=C(CCc1nnc2ccc(NCc3ccco3)nn12)Nc1ccccc1F	i	?	i	?	?	?
O=C(CSc1ccc2nnc(-c3cccnc3)n2n1)NCc1ccco1	i	i	i	i	i	i
CN(CC(=O)NC1CCCCNC1=O)Cc1ccccc1Cl (configuration not stated)	i	nt	nt	nt	nt	nt
CCN(CC)C(=O)CN1CCN(C(=O)c2cc(-c3ccc(OC)cc3)nc3ccccc23)CC1	i	nt	nt	nt	nt	nt
O=C1CC(c2ccccc2)c2ncn(-c3cc(F)ccc3F)c2N1 (configuration not stated)	5µM	nt	nt	nt	nt	nt
O=C(NC(=S)Nc1ccc(S(=O)(=O)N2CCCCC2)cc1)c1ccc(Cl)cc1	?	i	i	i	?	i
Cc1c(C(=O)O)sc2nc(/C=C/c3cccc(O)c3)[nH]c(=O)c12	i	?	i	35µM	i	-77
NS(=O)(=O)c1ccc(CNC(=O)/C=C/c2ccco2)cc1	i	?	?	17.8µM	22.4µM	?
Cc1cccc(C(=O)NC(=S)Nc2ccccc2C(F)(F)F)c1	16µM	i	i	i	i	i
Cc1cc(C)c(C)c(SCC(=O)Nc2oc(C)c3c(C)n[nH]c(=O)c23)c1C	25µM	i	i	i	nt	i
Cc1cccc(C)c1NC(=S)Nc1ccc(Cl)c(Cl)c1	?	i	i	i	i	i
Cc1noc(/C=C/c2ccco2)c1S(=O)(=O)N1CCC(C(=O)N2CCc3ccccc3C2)CC1	nt	45µM	i	?	i	nt
CN(Cc1cccnc1)c1ccc(-c2nc(COc3ccccc3)no2)cn1	i	nt	nt	nt	nt	nt
Cc1ccccc1N/N=C/c1ccc(C#N)cc1	?	i	i	i	i	i
COc1ccc2c3n(nc2c1)CCN=C3c1ccc(Cl)cc1	i	i	i	i	nt	i
C/C(=N\NC(=O)c1cc2c(s1)CCC(C)C2)c1ccc[nH]1 (configuration not stated)	i	i	i	i	nt	i
O=C(OCC(=O)N1CCCCCC1)c1ccccc1-c1nc2ccccc2s1	i	nt	nt	nt	nt	nt
COC(=O)c1ccc(CCc2cc(O)c(Br)cc2O)cc1	?	i	i	i	nt	-52
Cc1cc(OCCN2CC(C)OC(C)C2)ccc1[N+](=O)[O-] (configuration not stated)	?	i	i	i	i	nt
Cc1nc2c(nc1C)C(=O)c1ccccc1C2=O	i	i	i	?	nt	i
CC(=O)NCCNc1ncncc1-c1ccc(N(C)C)cc1	45µM	nt	i	nt	nt	nt
CNc1nc(-c2[nH]c(C)c(C(=O)OC)c2C)cs1	20µM	nt	nt	nt	nt	nt
COc1cc2c(cc1OC)CN(C(=O)/C=C/c1ccccc1[N+](=O)[O-])CC2	?	i	i	i	i	i
Cc1cc(SCC(=O)Nc2ccc(F)cc2F)nc(=O)[nH]1	?	?	i	?	16µM	nt
SMILES	ALOX12 inh	POLI inh	POLK inh	Pol eta inh	POLB inh	PI5P4Ka inh
CCN(CC)CCNC(=O)CN1C(=O)c2cccnc2Oc2ccc(C)cc21	i	i	i	i	?	nt
COc1ccc2c(C)c(CCC(=O)NCCCN3CCOCC3)c(=O)oc2c1C	i	nt	nt	nt	nt	nt
O=C1C=CC(=O)N1N(c1ccccc1)c1ccccc1	35.5µM	i	i	i	i	i
Cc1ccc(OCCC(=O)OCC(=O)Nc2ccc(Cl)cn2)cc1	i	?	i	16µM	i	i
Cc1nn2c(=O)cc(COC(=O)c3ccc(NC(=O)CCc4ccccc4)cc3)nc2s1	i	i	i	i	79µM	nt
Cc1ccccc1-n1nnnc1C(C)(C)NC1CCCCC1	i	nt	nt	nt	nt	nt
COCC(=O)Nc1sc2c(c1C(=O)OC)CCCC2	?	i	i	i	i	i
CC(=O)c1ccc2c(c1)C1C=CCC1C(c1ccncc1)N2 (configuration not stated)	?	31.6µM	i	?	?	i
CCn1nc(CC(=O)Nc2ccc(-n3cnnn3)c(OC)c2)c2ccccc2c1=O	i	i	i	?	31.6µM	i
O=C(c1n[nH]c(=O)c2ccccc12)N1CCCC(c2nc3ccccc3s2)C1 (configuration not stated)	i	nt	nt	nt	nt	nt
O=C(NC(=S)Nc1ccc(Oc2ccc(Cl)cc2)cc1)c1ccccc1	8.9µM	i	i	i	i	i
COc1ccc(CNC(=O)C[C@@H]2CCNC[C@@H]2Cc2cc(COc3ccccc3)on2)cc1	i	nt	nt	nt	nt	nt
CCOc1ccc(NC2=NCC(=O)N2Cc2cccs2)cc1	35µM	i	i	i	i	i
OC1(CN2CCN(c3nccs3)CC2)CNCCOC1 (configuration not stated)	10µM	nt	nt	nt	nt	nt
O=C1Cc2cc(S(=O)(=O)N3CCCCC3)ccc2N1	i	i	i	i	i	i
CSc1ccc(/C=C/C(=O)c2c(O)cc(C)oc2=O)cc1	i	?	i	i	i	-54
CCNC(=O)c1cc(-c2cccs2)nc2ccccc12	i	nt	nt	nt	nt	nt
Cc1ccccc1Nc1nc(NC2CCCCCC2)nc2c1cnn2-c1ccccc1	i	nt	nt	nt	nt	nt
Cc1ccccc1Nc1c(-c2ccc(Cl)cc2)nc2c(C)cccn12	i	i	i	i	i	nt
Cc1cccc(/N=C/c2ccc([N+](=O)[O-])cc2)n1	i	nt	nt	nt	nt	nt
CCn1c(SCC(=O)NC(=O)NCc2ccco2)nnc1-c1cccs1	i	?	i	?	50.1µM	i
Cc1ccc(-c2cc3n(c2)CCc2ccccc2-3)cc1	15.8µM	nt	nt	nt	nt	nt
CCOC(=O)C1CCCN(CC(=O)N2CCCc3c2c(=O)oc2ccc(OCc4ccccc4)cc32)C1 (configuration not stated)	22µM	i	i	i	i	nt
CN(CCc1ccccc1)CCN1CC2(CCN(c3ncccc3C#N)CC2)OC1=O	i	nt	nt	nt	nt	nt
O=c1cc(-c2ccc(O)c(O)c2)oc2cc(OC3OC(CO)C(O)C(O)C3O)cc(O)c12 (configuration not stated)	nt	nt	0.89µM	nt	nt	nt
SMILES	ALOX12 inh	POLI inh	POLK inh	Pol eta inh	POLB inh	PI5P4Ka inh
COc1cccc(Oc2coc3cc(OC(=O)c4ccc5c(c4)OCO5)ccc3c2=O)c1	i	nt	nt	nt	nt	nt
O=C1c2ccccc2NC(c2csc(-c3ccc(F)cc3)n2)N1CC(F)(F)F (configuration not stated)	i	nt	nt	nt	nt	nt
O=C1OC(c2ccccc2)=N/C1=C\C=C\c1ccco1	?	?	i	i	i	i
COc1cc(OC)cc(C(=O)NC(=S)Nc2ccc(NC(=O)c3ccco3)cc2)c1	i	i	i	i	i	i
COC(=O)C1(NC(=O)COc2ccc(Cl)cc2Cl)CCCCC1	i	nt	nt	nt	nt	nt
COc1cccc(CNS(=O)(=O)c2ccc(S(=O)(=O)N3CCCC3)cc2)c1	i	i	i	i	20µM	i
O=C(O)CSc1nc(-c2ccc(Cl)cc2)nc2c1oc1ccccc12	?	i	i	?	56.2µM	i
